Compound activity (PubChem)
DT40 TDP1 no CPT: qHTS for Inhibitors of human tyrosyl-DNA phosphodiesterase 1 (TDP1): qHTS in cells in absence of CPT; Potency, µM (highest dose often 46.2 µM), for inactives: at the top dose activity change, negative = growth inhibition, actives largely listed as inhibitors; 420,000 tested, 15% active; AID 686978, 2013; DT40 Tdp1-/- hTDP1 cells, no CPT, ATP luminescence, 48 h; also: potency is read from the fitted curve at half-maximal effect; nearly all actives have a fitted effect of over 55% in size
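Compound effects on proliferation are scored in DT40 Tdp1-/-;hTDP1 cells in the absence of CPT. ATP levels (CellTiter-Glo luminescence) are recorded after a ≥48 hr, 37 °C incubation.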
HT1080-NT tox: qHTS for induction of synthetic lethality in tumor cells producing 2HG: qHTS for the HT-1080-NT fibrosarcoma cell line | HT-1080-NT fibrosarcoma viability, CellTiter-Glo ATP luminescence, 48 h | Potency, µM (titrated, usually from 46.1 µM), without a hit: at the highest dose activity, negative = less viability, most hits filed as cytotoxic | 360,000 tested, 1.6% active | AID 686970, 2013;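 also: NT is the 2HG producing partner of a matched IDH1 knockdown line; potency is read from the fitted curve at half-maximal effect; 0% = DMSO-treated cells and -100% = media-only wells without cells; nearly all actives have a fitted effect of over 55% in size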
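Viability of the 2HG-overproducing fibrosarcoma line after 48 hours of compound exposure at 37 degrees C was determined by luminescence with CellTiter-Glo, and concentration-effect curves were then fitted and categorized.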
HT1080 IDH1KD tx: qHTS for induction of synthetic lethality in tumor cells producing 2HG: qHTS for the HT-1080-IDH1KD cell line; HT-1080 IDH1 knockdown viability, ATP luminescence, 48 h; Potency, µM (highest dose often 46.1 µM), without a hit: at the highest dose activity, negative = toxicity, most hits filed as cytotoxic; 360,000 tested, 2% active; AID 686971, 2013;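 also: potency is read from the fitted curve at half-maximal effect; 0% = DMSO wells and -100% = cell-free medium wells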
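After a 2 h attachment period, IDH1KD HT-1080 cells took pin-transferred compound for 48 h at 37 °C; ATP-based luminescence after 10 min room-temperature reagent incubation reported viability.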
IL1B secr inh: qHTS for Inhibitors of Inflammasome Signaling: IL-1-beta AlphaLISA Primary Screen | THP-1 LPS/ATP IL-1B secretion, AlphaLISA, 16 h; hits give low values | activity change, % at 57.5 µM | 360,000 tested, 4.7% active | AID 743279, 2014; in the data active = activity change below about -50%; inconclusive = mostly about -30% to -49%
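Secreted IL-1B measured by AlphaLISA bead assay after 16 h compound exposure of THP-1 cells; compounds (final up to 57.5 uM) added 1 h before LPS (250 ng/mL) and ATP (1.25 mM) stimulation; lower signal means less secretion.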
DT40 TDP1 CPT: qHTS for Inhibitors of human tyrosyl-DNA phosphodiesterase 1 (TDP1): qHTS in cells in presence of CPT; Potency, µM (highest dose often 46.2 µM), inactives show at the highest dose activity change, negative = growth inhibition, usual class: inhibitors; 420,000 tested, 12% active; AID 686979, 2013; chicken DT40 Tdp1-/-;hTDP1 cells + 20 nM CPT, ATP luminescence, 48 h; also: potency is read from the fitted curve at half-maximal effect; nearly all actives have a fitted effect of over 55% in size
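Chicken DT40 Tdp1-/- cells stably complemented with human TDP1 were seeded at 400 cells/well in medium containing 20 nM camptothecin, exposed to pin-transferred compounds, and grown at 37 °C for at least 48 hr. Viability was read as ATP luminescence.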
uPA surface inh: qHTS for Inhibitors of Cell Surface uPA Generation | cell surface uPA generation assay, qHTS | Potency, µM (highest dose often 38.3 µM), inactives show at the highest dose activity change, negative = inhibition, usual class: inhibitors | 330,000 tested, 0.31% active | AID 540303, 2011; active = well fitted inhibition curve with a large enough effect; inconclusive = small, poorly fitted or top-dose-only effect; inactive = no such curve, though single readings can be large or run the other way; tested in mouse RAW 264.7 cells; also: potency is read from the fitted curve at half-maximal effect; nearly all actives have a fitted effect of over 55% in size
Active calls of the source: *; ? = inconclusive; . = no result shown; [ ] = remark or other dose. An excerpt weighted towards active compounds, which were near 19% of everything screened. Unless noted, calls follow the shape of the dose curve; as a rule, active = well fitted curve in the direction sought with a large enough effect; inconclusive = small, poorly fitted or top-dose-only effect, or another doubt; inactive = no such curve, though single readings can be large; an effect the other way counts as inactive or inconclusive. Unless noted, % is scaled to controls: 0 for no effect and ±100 for the full control effect.

SMILES	DT40 TDP1 no CPT	HT1080-NT tox	HT1080 IDH1KD tx	IL1B secr inh	DT40 TDP1 CPT	uPA surface inh
COc1ccc(CCN2C(=O)C(Oc3ccccc3C)C2c2ccc3c(c2)OCO3)cc1 (configuration not stated)	16µM*	-12%	-14%	?	15µM*	-2%
CCc1c(C)sc(NC(=O)C2CC(c3c(F)cccc3Cl)=NO2)c1C#N (configuration not stated)	?	0%	-16%	-18	16µM*	18%
Cc1cc(C)n(-c2ccc(C(=O)Nc3ccc(S(=O)(=O)NCc4ccco4)cc3)cc2)n1	18µM*	-22%	?	-54*	18µM*	-10%
O=C(Nc1cnn(C23CC4CC(CC(C4)C2)C3)c1)c1cnn2c(C(F)(F)F)cc(-c3ccco3)nc12	16µM*	0%	-2%	-80*	18µM*	3%
C=CCNc1nc(Nc2ccc(OC)c(OC)c2)c2sc(-c3ccccc3)cc2n1	1.6µM*	5.2µM*	5.8µM*	-108*	1.8µM*	.
O=C(Cn1cncn1)NCC1Cc2cc(-c3ccsc3)cc(Cl)c2O1 (configuration not stated)	-15%	.	.	.	5%[9.04 µM]	.
Cc1ccc(C(=O)Nc2ccc(S(=O)(=O)NCc3ccco3)cc2)cc1	?	?	?	10	?	.
CC(=O)C1=C(C)NC(SCC(=O)c2ccccc2)=C(C#N)C1CC(C)C (configuration not stated)	16µM*	-6%	-7%	-7	?	11%
Cc1ccc(C(=O)Nc2ccc(N3CCCC3)cc2)c(C)c1	?	-10%	-12%	-15	?	-7%
COc1ccc(N)cc1-n1c(C)ccc1C	-24%	-11%	-19%	?	7.3µM*	-14%
Clc1ccc(-n2c(SC/C=C/c3ccccc3)nnc2-c2cccnc2)cc1	?	?	?	?	23µM*	.
CCc1cc2c(SCC(=O)Nc3ccc(NC(C)=O)cc3)ncnc2s1	-25%	-20%	1%	-15	-20%	12%
O=C(CSCc1ccccc1)N/N=C/c1ccc(OCC(=O)N2CCCCC2)cc1	-26%	0%	19%	0	-6%	-4%
CC(C)(C)C(=O)Nc1cccc(-c2nc3ccccc3[nH]2)c1	?	-3%	1%	-13	?	-5%
Cc1ccc(C(=O)NNC(=O)c2ccncc2)cc1[N+](=O)[O-]	-26%	-3%	3%	-9	-14%	15%
Cc1noc(C)c1CCC(=O)N1CCOc2ccc(CN3CCN(c4ccccn4)CC3)cc2C1	?	.	.	.	-2%[9.04 µM]	.
COc1ccc(C2=NN(C(=O)c3ccco3)C(c3ccco3)C2)cc1OC (configuration not stated)	18µM*	-17%	-15%	-20	29µM*	2%
COC(=O)c1ccc(CCc2cc(O)c(Br)cc2O)cc1	2.3µM*	-29%	-28%	-79*	2.1µM*	-4%
NC(=O)c1ccccc1NC(=O)Cn1nc(Cc2cccnc2)c2ccccc2c1=O	?	.	.	.	-26%	.
Cc1c(-c2ccn[nH]2)cc(NC(=O)c2ccc(Cl)cc2)c(=O)n1N	-23%	7%	0%	-1	7%	3%
COc1ccc(-c2csc(NC(=S)NC(=O)/C=C/c3ccco3)n2)cc1OC	4.6µM*	12µM*	18µM*	-13	4.6µM*	-10%
O=C(Nc1ccc(Cl)cc1F)C1CCN(S(=O)(=O)c2cccc3nonc23)CC1	-18%	14%	13%	1	4%	-5%
COc1ccc(-c2[nH]ncc2CN2CCN(C(=O)c3ccco3)CC2)cc1F	?	-11%	4%	-14	15%	4%
Cc1ccc(S(=O)(=O)N2C[C@H]3C(=O)C[C@@H](c4ccccc4)N(S(C)(=O)=O)[C@H]3C[C@H]2c2ccccc2)cc1	?	-28%	?	-92*	?	.
CN(C)CC(C)(O)c1ccc2c(c1)CN(Cc1cn(C)c3ccccc13)CCO2 (configuration not stated)	21µM*	.	.	.	-7%[9.04 µM]	.
SMILES	DT40 TDP1 no CPT	HT1080-NT tox	HT1080 IDH1KD tx	IL1B secr inh	DT40 TDP1 CPT	uPA surface inh
Cc1ccc(C)c(NC(=O)C(C)N2C(=O)c3ccccc3C2=O)c1 (configuration not stated)	-1%	13%	17%	-7	7%	4%
Cc1cc2n(n1)CCC(=O)N2Cc1ccc(C(=O)Nc2cc(Cl)ccc2C)cc1	21µM*	.	.	.	?	.
CCOC(=O)c1cnc2c(C)c(C)ccc2c1NCCN1CCOCC1	?	-18%	-25%	?	?	-7%
Cc1ccc2nc3cc([N+](=O)[O-])cc([N+](=O)[O-])c3cc2c1	0.58µM*	4%	-13%	-73*	0.46µM*	?
C[C@H]1CN([C@@H](C)CO)C(=O)Cc2cc(NC(=O)Cn3cnnn3)ccc2O[C@H]1CN(C)Cc1ccncc1	-11%	11%	8%	73	4%	5%
CCOc1ccc(OCCNC(=O)c2cc(C3CC3)nc3c2cnn3C(C)C)cc1	5.2µM*	-6%	-24%	?	16µM*	4%
CC(C)COC(=O)N1C[C@H](O)C[C@H]1C(=O)Nc1ccc(Cl)cc1	0%	0%	5%	12	2%	-6%
